± gives the standard deviation of the averaged measurements. About 6,200 targets were measured; listed, in parts, are those with the largest changes and a random draw of the rest.
Compound: Nc1ncnc2c1ncn2[C@@H]1O[C@H](COP(=O)(O)OP(=O)(O)NP(=O)(O)O)[C@@H](O)[C@H]1O [adenylyl imidodiphosphate]
Test: NP40-soluble protein abundance relative to vehicle (solubility fold change) (ratio); higher = more soluble protein in presence of AMP-PNP
Procedure, shortened: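 Jurkat crude lysate (Dounce-homogenised) was treated with eight concentrations from 0.1 to 10 mM for 10 min at room temperature, then 3 min at 37 °C. It was solubilised with 0.8% NP40 and benzonase (60 min, 4 °C) and ultracentrifuged, and the supernatant was TMT-labelled for LC-MS/MS. Intensities were vsn-normalised, and the value is the fold change against the NP40-processed vehicle per replicate, from three independent experiments.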

Chain of UniProt Q8NI36 (Q8NI36 whole entry, one chain of several): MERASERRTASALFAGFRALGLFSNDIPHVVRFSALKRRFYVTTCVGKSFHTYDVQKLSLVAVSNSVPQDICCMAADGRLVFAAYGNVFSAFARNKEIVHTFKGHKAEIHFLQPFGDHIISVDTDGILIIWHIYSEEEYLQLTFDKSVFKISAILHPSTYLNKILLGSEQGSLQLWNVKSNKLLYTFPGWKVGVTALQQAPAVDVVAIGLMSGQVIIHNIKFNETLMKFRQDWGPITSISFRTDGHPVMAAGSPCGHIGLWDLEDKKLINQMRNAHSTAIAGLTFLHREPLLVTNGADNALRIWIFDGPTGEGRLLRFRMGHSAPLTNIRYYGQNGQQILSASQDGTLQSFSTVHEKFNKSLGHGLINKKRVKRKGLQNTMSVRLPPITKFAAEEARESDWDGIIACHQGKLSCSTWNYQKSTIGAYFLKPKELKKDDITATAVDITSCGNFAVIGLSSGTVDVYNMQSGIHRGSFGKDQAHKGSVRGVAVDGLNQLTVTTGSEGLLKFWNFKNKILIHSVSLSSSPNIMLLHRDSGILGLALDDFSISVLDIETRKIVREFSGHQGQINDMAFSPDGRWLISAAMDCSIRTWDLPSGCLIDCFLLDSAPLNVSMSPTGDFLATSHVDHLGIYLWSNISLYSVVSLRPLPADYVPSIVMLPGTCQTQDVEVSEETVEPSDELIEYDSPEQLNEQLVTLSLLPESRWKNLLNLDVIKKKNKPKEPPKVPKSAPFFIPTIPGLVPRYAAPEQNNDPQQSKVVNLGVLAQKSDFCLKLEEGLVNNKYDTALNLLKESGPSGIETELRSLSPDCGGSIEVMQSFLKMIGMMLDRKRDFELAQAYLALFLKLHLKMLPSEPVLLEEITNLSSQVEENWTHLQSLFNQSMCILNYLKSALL
Chain of UniProt Q9NYL4 (Q9NYL4 whole entry, one chain of several): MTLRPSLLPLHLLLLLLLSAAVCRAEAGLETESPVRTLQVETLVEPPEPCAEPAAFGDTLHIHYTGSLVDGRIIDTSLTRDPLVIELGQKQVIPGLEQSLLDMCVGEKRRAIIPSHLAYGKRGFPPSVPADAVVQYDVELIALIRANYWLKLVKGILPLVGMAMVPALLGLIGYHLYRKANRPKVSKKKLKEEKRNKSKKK
Chain of UniProt Q9NWL6 (Q9NWL6 whole entry, one chain of several): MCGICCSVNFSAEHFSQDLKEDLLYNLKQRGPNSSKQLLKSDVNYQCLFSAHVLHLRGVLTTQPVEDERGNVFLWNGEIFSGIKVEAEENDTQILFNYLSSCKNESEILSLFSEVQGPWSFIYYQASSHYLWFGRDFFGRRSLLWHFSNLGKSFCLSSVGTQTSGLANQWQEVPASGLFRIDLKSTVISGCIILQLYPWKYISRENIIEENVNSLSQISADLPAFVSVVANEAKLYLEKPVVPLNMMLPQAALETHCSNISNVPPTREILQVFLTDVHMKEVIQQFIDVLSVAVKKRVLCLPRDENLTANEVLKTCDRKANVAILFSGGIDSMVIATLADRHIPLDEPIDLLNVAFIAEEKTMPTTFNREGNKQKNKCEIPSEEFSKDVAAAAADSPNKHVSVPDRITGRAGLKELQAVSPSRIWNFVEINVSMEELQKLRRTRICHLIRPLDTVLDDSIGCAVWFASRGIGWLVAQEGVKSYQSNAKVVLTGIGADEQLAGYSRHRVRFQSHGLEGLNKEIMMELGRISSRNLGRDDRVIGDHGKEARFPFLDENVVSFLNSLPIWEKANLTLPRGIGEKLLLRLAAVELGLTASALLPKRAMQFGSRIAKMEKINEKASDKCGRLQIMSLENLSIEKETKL
Chain of UniProt O43148 (O43148 whole entry): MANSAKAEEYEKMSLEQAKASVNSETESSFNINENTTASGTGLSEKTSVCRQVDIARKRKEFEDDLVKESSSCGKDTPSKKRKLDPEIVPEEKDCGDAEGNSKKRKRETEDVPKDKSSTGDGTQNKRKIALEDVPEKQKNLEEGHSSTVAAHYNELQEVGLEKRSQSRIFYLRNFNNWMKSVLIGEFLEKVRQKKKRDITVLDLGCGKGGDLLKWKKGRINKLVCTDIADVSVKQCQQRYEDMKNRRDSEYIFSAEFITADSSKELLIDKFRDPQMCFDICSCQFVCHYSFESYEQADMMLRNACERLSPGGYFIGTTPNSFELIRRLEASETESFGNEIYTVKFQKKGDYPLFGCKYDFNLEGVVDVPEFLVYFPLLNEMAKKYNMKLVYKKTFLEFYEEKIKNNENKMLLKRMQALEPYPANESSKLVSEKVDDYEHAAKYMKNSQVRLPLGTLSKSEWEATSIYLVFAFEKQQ
Chain of UniProt Q9H0E3 (Q9H0E3 whole entry, one chain of several): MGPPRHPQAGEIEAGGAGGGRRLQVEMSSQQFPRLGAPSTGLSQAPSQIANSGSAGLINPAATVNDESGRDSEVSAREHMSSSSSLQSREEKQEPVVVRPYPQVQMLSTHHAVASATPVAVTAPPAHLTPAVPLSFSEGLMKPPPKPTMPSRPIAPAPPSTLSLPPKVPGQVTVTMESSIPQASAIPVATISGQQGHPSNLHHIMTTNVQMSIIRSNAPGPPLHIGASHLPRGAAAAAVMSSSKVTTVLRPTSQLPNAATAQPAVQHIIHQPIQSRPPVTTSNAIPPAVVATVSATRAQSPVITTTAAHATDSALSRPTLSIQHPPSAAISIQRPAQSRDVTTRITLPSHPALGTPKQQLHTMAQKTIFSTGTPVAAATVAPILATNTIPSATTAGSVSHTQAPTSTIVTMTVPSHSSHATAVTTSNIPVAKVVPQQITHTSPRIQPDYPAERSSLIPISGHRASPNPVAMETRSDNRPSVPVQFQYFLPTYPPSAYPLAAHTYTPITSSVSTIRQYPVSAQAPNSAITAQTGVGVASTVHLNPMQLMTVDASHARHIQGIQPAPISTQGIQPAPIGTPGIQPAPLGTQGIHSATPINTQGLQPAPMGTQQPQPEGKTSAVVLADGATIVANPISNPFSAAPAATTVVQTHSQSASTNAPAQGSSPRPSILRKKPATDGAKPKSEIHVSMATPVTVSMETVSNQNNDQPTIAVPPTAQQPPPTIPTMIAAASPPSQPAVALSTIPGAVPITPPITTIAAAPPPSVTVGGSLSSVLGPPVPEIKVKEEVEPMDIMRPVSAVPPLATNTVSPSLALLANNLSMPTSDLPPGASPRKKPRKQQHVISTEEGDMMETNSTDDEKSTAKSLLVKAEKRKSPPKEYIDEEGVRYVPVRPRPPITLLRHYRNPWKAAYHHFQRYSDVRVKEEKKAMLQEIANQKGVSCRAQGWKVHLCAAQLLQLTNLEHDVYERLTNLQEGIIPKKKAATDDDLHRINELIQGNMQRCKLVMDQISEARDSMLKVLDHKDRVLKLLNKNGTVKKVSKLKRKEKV
Chain of UniProt Q96K37 (Q96K37 whole entry, one chain of several): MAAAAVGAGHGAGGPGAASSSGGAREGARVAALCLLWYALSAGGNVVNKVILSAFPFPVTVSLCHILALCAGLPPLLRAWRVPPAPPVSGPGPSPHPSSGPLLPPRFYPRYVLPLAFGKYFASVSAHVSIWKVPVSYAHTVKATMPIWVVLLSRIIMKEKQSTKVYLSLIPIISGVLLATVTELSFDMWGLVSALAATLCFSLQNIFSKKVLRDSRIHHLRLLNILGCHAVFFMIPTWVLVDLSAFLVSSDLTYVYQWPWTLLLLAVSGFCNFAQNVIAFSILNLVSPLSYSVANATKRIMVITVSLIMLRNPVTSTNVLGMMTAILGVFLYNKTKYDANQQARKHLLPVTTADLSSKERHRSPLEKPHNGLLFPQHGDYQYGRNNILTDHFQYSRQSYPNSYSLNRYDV
Chain of UniProt O95772 (O95772 whole entry, one chain of several): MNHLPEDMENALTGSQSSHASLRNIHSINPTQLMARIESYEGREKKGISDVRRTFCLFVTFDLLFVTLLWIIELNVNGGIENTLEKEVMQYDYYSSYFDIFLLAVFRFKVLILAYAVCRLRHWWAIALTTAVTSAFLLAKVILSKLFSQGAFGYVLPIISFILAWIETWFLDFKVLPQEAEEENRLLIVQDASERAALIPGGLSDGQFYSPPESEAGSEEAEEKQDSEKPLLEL
Chain of UniProt O00629 (O00629 whole entry): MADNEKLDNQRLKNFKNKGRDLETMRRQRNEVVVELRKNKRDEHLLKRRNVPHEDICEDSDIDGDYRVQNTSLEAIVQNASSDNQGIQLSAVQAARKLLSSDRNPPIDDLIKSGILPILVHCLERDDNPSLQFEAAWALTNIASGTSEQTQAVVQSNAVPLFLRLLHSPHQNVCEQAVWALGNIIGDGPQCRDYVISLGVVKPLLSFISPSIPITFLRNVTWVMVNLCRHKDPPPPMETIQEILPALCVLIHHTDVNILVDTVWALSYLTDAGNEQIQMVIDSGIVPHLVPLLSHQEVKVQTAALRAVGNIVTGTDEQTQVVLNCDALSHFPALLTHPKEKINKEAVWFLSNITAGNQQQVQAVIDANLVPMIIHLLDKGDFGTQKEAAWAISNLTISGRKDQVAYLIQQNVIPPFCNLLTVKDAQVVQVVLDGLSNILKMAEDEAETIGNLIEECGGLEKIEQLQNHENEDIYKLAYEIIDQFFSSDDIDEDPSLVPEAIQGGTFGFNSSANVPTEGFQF
Chain of UniProt O43169 (O43169 whole entry, one chain of several): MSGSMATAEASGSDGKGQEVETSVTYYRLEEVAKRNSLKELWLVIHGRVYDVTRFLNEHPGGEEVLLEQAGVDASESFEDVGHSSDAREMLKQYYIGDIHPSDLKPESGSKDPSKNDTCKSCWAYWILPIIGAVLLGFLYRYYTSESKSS
Chain of UniProt O15400 (O15400 whole entry): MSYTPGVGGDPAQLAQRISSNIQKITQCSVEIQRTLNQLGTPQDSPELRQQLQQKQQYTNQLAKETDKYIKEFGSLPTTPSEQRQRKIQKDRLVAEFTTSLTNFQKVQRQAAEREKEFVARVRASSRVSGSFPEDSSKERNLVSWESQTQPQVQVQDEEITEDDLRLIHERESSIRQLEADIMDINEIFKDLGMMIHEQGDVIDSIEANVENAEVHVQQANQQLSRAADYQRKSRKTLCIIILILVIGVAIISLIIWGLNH
Chain of UniProt O75264 (O75264 whole entry, one chain of several): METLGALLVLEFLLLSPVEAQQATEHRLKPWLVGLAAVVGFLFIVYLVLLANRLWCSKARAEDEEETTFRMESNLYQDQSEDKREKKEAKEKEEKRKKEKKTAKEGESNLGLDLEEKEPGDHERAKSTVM

Target	NP40-soluble protein abundance (concentration: 1mM)	NP40-soluble protein abundance (concentration: 2mM)	NP40-soluble protein abundance (concentration: 4mM)	NP40-soluble protein abundance (concentration: 6mM)	NP40-soluble protein abundance (concentration: 8mM)	NP40-soluble protein abundance (concentration: 10mM)
H3BRQ0|Q96CD2 (UniProt Q96CD2)	0.997 ± 0.028	0.998 ± 0.014	0.9917 ± 0.0054	1.018 ± 0.008	1 ± 0.041	0.978 ± 0.011
F5H7W8|Q96C57 (UniProt Q96C57)	1.17 ± 0.015	1.26 ± 0.088	1.25 ± 0.058	1.29 ± 0.047	1.34 ± 0.062	1.37 ± 0.12
C9JIF9|P13798 (UniProt P13798)	0.953 ± 0.027	0.88 ± 0.061	0.915 ± 0.0095	0.903 ± 0.014	0.909 ± 0.022	0.871 ± 0.04
A0A0A0MTB8|Q8NI36 (UniProt Q8NI36)	1.1 ± 0.06	1.15 ± 0.11	1.37 ± 0.12	1.55 ± 0.11	1.73 ± 0.16	1.78 ± 0.086
UniProt A2RU67	0.9918 ± 0.004	1.03 ± 0.031	1.02 ± 0.021	1 ± 0.019	1 ± 0.017	1.03 ± 0.016
L0R819 (UniProt Q9NWL6)	1.04 ± 0.017	1.03 ± 0.074	1.01 ± 0.026	0.996 ± 0.089	0.972 ± 0.055	1 ± 0.044
F8W1A0|P36873 (UniProt P36873)	0.983 ± 0.022	0.928 ± 0.056	0.972 ± 0.014	0.985 ± 0.03	0.986 ± 0.021	0.9667 ± 0.0073
A0A0C4DH01|Q9NVU0|Q9NVU0-4|Q9NVU0-5|Q9NVU0-2|Q9NVU0-3 (UniProt Q9NVU0)	1 ± 0.058	1.02 ± 0.019	1.06 ± 0.052	1.03 ± 0.063	1.02 ± 0.064	1.07 ± 0.081
H7BXF5|Q9H0E3-3 (UniProt Q9H0E3)	1.05 ± 0.041	1.09 ± 0.035	1.02 ± 0.03	1.03 ± 0.039	0.993 ± 0.016	1.05 ± 0.057
SART1 (UniProt O43290)	1.07 ± 0.048	1.12 ± 0.054	1.11 ± 0.034	1.22 ± 0.089	1.26 ± 0.067	1.36 ± 0.081
F8VUY8|Q96QD8 (UniProt Q96QD8)	1 ± 0.015	1.07 ± 0.091	1 ± 0.022	0.967 ± 0.022	0.988 ± 0.014	0.989 ± 0.02
A0A0A6YYH1|H0YLI7|P59780|Q7Z6K5-2 (UniProt Q7Z6K5+P59780+H0YLI7)	1 ± 0.04	1.01 ± 0.011	0.9742 ± 0.0072	0.974 ± 0.028	0.965 ± 0.032	0.968 ± 0.017
KPNA4 (UniProt O00629)	1.07 ± 0.029	1.074 ± 0.0097	1.07 ± 0.016	1.03 ± 0.047	1.05 ± 0.051	1.05 ± 0.037
H7C1I0|Q96K37|Q96K37-2 (UniProt Q96K37)	1.02 ± 0.041	1.03 ± 0.017	1.02 ± 0.022	1.02 ± 0.039	1.05 ± 0.054	1.07 ± 0.056
C9JKL2|O95772|O95772-2|C9J3F5|C9JJ39|C9JPX5 (UniProt O95772)	1.02 ± 0.019	1.04 ± 0.036	1.01 ± 0.016	0.989 ± 0.028	0.989 ± 0.019	1 ± 0.034
UniProt O43148|O43148-2	0.996 ± 0.013	1.01 ± 0.011	0.992 ± 0.017	0.992 ± 0.027	0.985 ± 0.029	1 ± 0.033
A0A0A0MTG1|A0A0G2JIA5|A0A140T8Y0|A0A140TA35|A0A140TA36|A0A140TA40|A0A140TA45|Q5ST30|Q5ST30-4|A0A0G2JL52|B4E0K6|B7ZL25 (UniProt Q5ST30)	1 ± 0.017	0.992 ± 0.051	0.992 ± 0.02	0.98 ± 0.034	0.979 ± 0.022	0.969 ± 0.04
J3KNF8|O43169 (UniProt O43169)	1.15 ± 0.069	1.34 ± 0.33	1.1 ± 0.049	1.08 ± 0.047	1.03 ± 0.08	1.05 ± 0.054
F8W922|Q9H7P6|Q9H7P6-2 (UniProt Q9H7P6)	1.01 ± 0.013	0.98 ± 0.022	0.989 ± 0.02	1.02 ± 0.032	1.02 ± 0.016	1.02 ± 0.013
UniProt O15400|O15400-2	1.01 ± 0.059	1.04 ± 0.1	0.993 ± 0.06	0.992 ± 0.035	0.976 ± 0.039	0.957 ± 0.038
D6RAJ6|Q9UKT5|Q9UKT5-2 (UniProt Q9UKT5)	1.01 ± 0.035	0.996 ± 0.032	0.986 ± 0.024	0.975 ± 0.026	0.983 ± 0.035	0.981 ± 0.045
H0YLF3|P61769 (UniProt P61769)	0.99 ± 0.055	0.977 ± 0.084	0.923 ± 0.1	0.879 ± 0.15	0.971 ± 0.035	0.917 ± 0.076
E9PLV1|Q9NQV6|Q9NQV6-1|Q9NQV6-2|Q9NQV6-4|Q9NQV6-5|Q9NQV6-6|Q9NQV6-7|E9PRS0 (UniProt Q9NQV6)	1 ± 0.012	0.963 ± 0.055	0.9952 ± 0.0059	0.989 ± 0.021	1 ± 0.034	0.98 ± 0.023
G3V5N8|Q9HBF4|Q9HBF4-3 (UniProt Q9HBF4)	0.991 ± 0.012	0.986 ± 0.035	0.987 ± 0.054	0.96 ± 0.021	0.968 ± 0.0098	0.938 ± 0.047
C9J0Q5|C9JE98|C9JFD3|Q9Y618|Q9Y618-3|Q9Y618-4|Q9Y618-5 (UniProt Q9Y618)	1.03 ± 0.0079	1.05 ± 0.04	1.03 ± 0.035	0.969 ± 0.057	0.951 ± 0.02	1.01 ± 0.052
B5MCS2|Q8WTS6 (UniProt Q8WTS6)	0.93 ± 0.076	0.946 ± 0.039	0.946 ± 0.043	0.954 ± 0.032	0.957 ± 0.022	0.936 ± 0.042
K7EKM7 (UniProt O75264)	1 ± 0.035	0.988 ± 0.015	1 ± 0.038	0.971 ± 0.032	0.9753 ± 0.0085	1.01 ± 0.014
UniProt O75037|O75037-2	1.03 ± 0.042	1.06 ± 0.018	1.04 ± 0.05	1.01 ± 0.04	1 ± 0.032	1.04 ± 0.052
UniProt O60504-2|O60504	1.03 ± 0.013	0.999 ± 0.018	1.04 ± 0.018	1.03 ± 0.029	1.02 ± 0.029	1.02 ± 0.025
F8VU90|Q9NYL4|Q9NYL4-2 (UniProt Q9NYL4)	1.01 ± 0.042	1.04 ± 0.043	1.07 ± 0.062	0.997 ± 0.031	0.999 ± 0.084	0.994 ± 0.12
